The panel holds about 83,000 compounds, 20% with a hit somewhere; the sample as a whole holds those more often.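 48-hour exposure, single concentration, 96-well plates; percent growth endpoint where 0 means no net growth. Active: below 10.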 Values without a mark were called inactive. Activity calls are given as the source filed them.
How the values were obtained:
Assay in all cases: NCI-60 one-dose screen, 48 h (100 = growth as untreated, 0 = no growth, -100 = all killed)
[1] = tested on: HCT-15 colon; details: 10 µM unless noted
[2] = tested on: HT29 colon; details: 10 µM unless noted
[3] = tested on: SNB-19 CNS; details: 10 µM unless noted
[4] = tested on: U251 CNS; details: 10 µM unless noted
[5] = tested on: SK-MEL-5 melanoma; details: 10 µM unless noted
[6] = tested on: UACC-62 melanoma; details: 10 µM unless noted
[7] = tested on: LOX IMVI melanoma; details: 10 µM
[8] = tested on: SK-MEL-28 melanoma; details: 10 µM unless noted
[9] = tested on: SK-MEL-2 melanoma; details: 10 µM unless noted
[10] = tested on: EKVX NSCLC; details: 10 µM unless noted
[11] = tested on: SN12C renal; details: 10 µM unless noted
[12] = tested on: UO-31 renal; details: 10 µM unless noted
[13] = tested on: TK-10 renal; details: 10 µM unless noted
[14] = tested on: ACHN renal; details: 10 µM unless noted
[15] = tested on: CAKI-1 renal; details: 10 µM unless noted
[16] = tested on: A498 renal; details: 10 µM unless noted
[17] = tested on: CCRF-CEM leukemia; details: 10 µM unless noted
[18] = tested on: MOLT-4 leukemia; details: 10 µM unless noted
[19] = tested on: PC-3 prostate; details: 10 µM unless noted

## COc1ccc(/C=C/c2nc3ccccc3c(=O)n2CC(=O)Nc2ccc(OC)cc2)cc1
[1]
  growth: 88.4%
[2]
  growth: 72.9%
[3]
  growth: 51.9%
[4]
  growth: 25.6%
[5]
  growth: 92.3%
[6]
  growth: 74.7%
[7]
  growth: 64.8%
[8]
  growth: 103%
[9]
  growth: 96%
[10]
  growth: 114%
[11]
  growth: 57.3%
[12]
  growth: 46.9%
[13]
  growth: 48.2%
[14]
  growth: 14%
[15]
  growth: 47.3%
[16]
  growth: 130%
[17]
  growth: 63.6%
[18]
  growth: 78.2%

## COc1ccc2[nH]c(O)c(N=NC(=O)Cn3c(-c4ccccc4)nc4cc(C)ccc43)c2c1
[1]
  growth: 3.08% (active)
[2]
  growth: -1.1% (active)
[3]
  growth: 59.2%
[19]
  growth: 21.5%
[6]
  growth: 6.74% (active)
[7]
  growth: 38.3%
[8]
  growth: -23.6% (active)
[9]
  growth: 88.4%
[10]
  growth: 66.3%
[11]
  growth: -73.7% (active)
[12]
  growth: 49.7%
[13]
  growth: 97.7%
[14]
  growth: 41.1%
[15]
  growth: 61.9%
[16]
  growth: 119%
[17]
  growth: 8.31% (active)
[18]
  growth: 18.5%

## COc1ccccc1C(=O)NN1C(=O)/C(=C/C2=Cc3ccccc3OC2)SC1=S
[1]
  growth: 114%
[2]
  growth: 110%
[3]
  growth: 97.6%
[4]
  growth: 101%
[19]
  growth: 91.2%
[5]
  growth: 104%
[6]
  growth: 91.8%
[7]
  growth: 94%
[8]
  growth: 109%
[9]
  growth: 109%
[10]
  growth: 105%
[11]
  growth: 104%
[13]
  growth: 124%
[14]
  growth: 103%
[15]
  growth: 45.5%
[16]
  growth: 134%
[17]
  growth: 93.7%
[18]
  growth: 100%

## COc1ccc(-c2ccc(SCC(=O)NCCc3ccc(S(N)(=O)=O)cc3)nn2)cc1
[1]
  growth: 110%
[2]
  growth: 96.5%
[3]
  growth: 77.4%
[4]
  growth: 91.1%
[19]
  growth: 81.8%
[5]
  growth: 52.9%
[6]
  growth: 75.8%
[7]
  growth: 89.1%
[8]
  growth: 89.1%
[9]
  growth: 79.8%
[10]
  growth: 93.9%
[11]
  growth: 87.3%
[13]
  growth: 87.9%
[14]
  growth: 89.3%
[15]
  growth: 90.6%
[16]
  growth: 123%
[17]
  growth: 66%
[18]
  growth: 68.2%

## COc1ccc(-c2nc3cc(C)ccc3n2CC(=O)N=Nc2c(O)[nH]c3ccc(Cl)cc23)cc1
[1]
  growth: -71.2% (active)
[2]
  growth: -71.1% (active)
[3]
  growth: 31.4%
[4]
  growth: -73.9% (active)
[19]
  growth: 9.75% (active)
[6]
  growth: -52.3% (active)
[7]
  growth: -93.4% (active)
[8]
  growth: -67.6% (active)
[9]
  growth: 47.9%
[10]
  growth: -49.5% (active)
[11]
  growth: -62.6% (active)
[12]
  growth: 41.7%
[13]
  growth: 21.6%
[15]
  growth: 33%
[16]
  growth: 101%
[17]
  growth: 54.9%
[18]
  growth: 11%

## Cc1sc2c(c1C)C(c1ccc(Cl)cc1)=N[C@@H](CC(=O)NCCCCCNC(=O)COc1ccc(C3CCC(=O)NC3=O)cc1)c1nnc(C)n1-2 (stereo partly specified)
[1]
  growth: 33%
[2]
  growth: 13%
[3]
  growth: 23.8%
[4]
  growth: 45.2%
[19]
  growth: 11.3%
[5]
  growth: -13.4% (active)
[6]
  growth: 3.07% (active)
[7]
  growth: 11.3%
[8]
  growth: 48.3%
[9]
  growth: 13.4%
[10]
  growth: 29.5%
[11]
  growth: 18.7%
[13]
  growth: 5.57% (active)
[14]
  growth: 44%
[15]
  growth: 16.4%
[16]
  growth: 48.4%
[17]
  growth: 49.2%
[18]
  growth: 16.4%

## COc1ccc2c(c1)c(-c1cc3nc(-c4cn(C)c5ncc(Br)cc45)cc(N)n3n1)cn2C
[1]
  growth: -48% (active)
[2]
  growth: -88.5% (active)
[4]
  growth: -57.3% (active)
[19]
  growth: -19.5% (active)
[5]
  growth: -88.1% (active)
[6]
  growth: -82.2% (active)
[7]
  growth: -100% (active)
[8]
  growth: -92.8% (active)
[9]
  growth: -68.6% (active)
[10]
  growth: -51.6% (active)
[11]
  growth: -75.3% (active)
[12]
  growth: -58.1% (active)
[13]
  growth: -40.8% (active)
[14]
  growth: -92.3% (active)
[15]
  growth: -39.9% (active)
[16]
  growth: 86.8%
[17]
  growth: -29.2% (active)
[18]
  growth: -43.6% (active)

## CC(=O)c1cc(C(=O)c2ccccc2)n2c1ccc1ccccc12
[1]
  growth: 104%
[2]
  growth: 109%
[3]
  growth: 98%
[4]
  growth: 106%
[19]
  growth: 81%
[6]
  growth: 86.9%
[7]
  growth: 96.7%
[8]
  growth: 122%
[9]
  growth: 117%
[10]
  growth: 98.5%
[11]
  growth: 90.6%
[12]
  growth: 55.5%
[13]
  growth: 142%
[14]
  growth: 91.7%
[15]
  growth: 79.6%
[16]
  growth: 129%
[17]
  growth: 108%
[18]
  growth: 87.6%

## Brc1ccc(N/N=C/c2c[nH]c3ccc(Br)cc23)nc1
[1]
  growth: -61.8% (active)
[2]
  growth: -80.1% (active)
[3]
  growth: 4.49% (active)
[4]
  growth: -63.5% (active)
[19]
  growth: -29.6% (active)
[5]
  growth: -87% (active)
[6]
  growth: -57% (active)
[7]
  growth: -100% (active)
[8]
  growth: -50.7% (active)
[9]
  growth: -57% (active)
[10]
  growth: -11.8% (active)
[11]
  growth: -22.6% (active)
[14]
  growth: -22.8% (active)
[16]
  growth: -21.3% (active)
[17]
  growth: -37.7% (active)
[18]
  growth: -35% (active)

## Cc1ccc([C@H]2C(C(=O)c3ccc(Cl)cc3)C3(N[C@@H]2c2ccccc2)C(=O)Nc2ccc(Br)cc23)cc1 (stereo partly specified)
[1]
  growth: 50.8%
[2]
  growth: 7.2% (active)
[4]
  growth: 47.9%
[19]
  growth: 16.7%
[5]
  growth: 88%
[6]
  growth: 45.9%
[7]
  growth: 35.9%
[8]
  growth: 77.9%
[9]
  growth: 60.2%
[10]
  growth: 65.3%
[11]
  growth: 4.02% (active)
[12]
  growth: 38.6%
[13]
  growth: 91.6%
[15]
  growth: 44%
[16]
  growth: 101%
[17]
  growth: 68.7%
[18]
  growth: 8.72% (active)

## CC(=O)c1cccc(NC(=O)CCC(=O)NS(=O)(=O)c2ccc(C)cc2)c1
[1]
  growth: 107%
[2]
  growth: 106%
[3]
  growth: 98.5%
[4]
  growth: 104%
[19]
  growth: 105%
[5]
  growth: 109%
[6]
  growth: 102%
[7]
  growth: 104%
[8]
  growth: 108%
[9]
  growth: 115%
[10]
  growth: 99.5%
[11]
  growth: 111%
[14]
  growth: 105%
[15]
  growth: 101%
[16]
  growth: 137%
[17]
  growth: 99%
[18]
  growth: 107%

## Cc1ccccc1[C@H]1C(C(=O)c2ccc(Cl)cc2)C2(N[C@@H]1c1ccccc1)C(=O)Nc1ccc(Cl)cc12 (stereo partly specified)
[1]
  growth: -69.1% (active)
[2]
  growth: -88.5% (active)
[3]
  growth: 17.4%
[19]
  growth: -26.9% (active)
[5]
  growth: 0.559% (active)
[6]
  growth: -55.5% (active)
[7]
  growth: -100% (active)
[8]
  growth: -23.4% (active)
[9]
  growth: -64% (active)
[10]
  growth: -20.6% (active)
[11]
  growth: -95.4% (active)
[12]
  growth: 0.337% (active)
[13]
  growth: 9% (active)
[14]
  growth: -9.02% (active)
[15]
  growth: 8.92% (active)
[16]
  growth: 50%
[17]
  growth: -14.9% (active)
[18]
  growth: -17.5% (active)

## O=C1/C(=C/C2=Cc3ccccc3OC2)SC(=S)N1c1ccccc1F
[1]
  growth: 107%
[2]
  growth: 110%
[3]
  growth: 98.2%
[19]
  growth: 95.7%
[5]
  growth: 105%
[6]
  growth: 88.4%
[7]
  growth: 101%
[8]
  growth: 105%
[9]
  growth: 107%
[10]
  growth: 98.8%
[11]
  growth: 103%
[12]
  growth: 82.6%
[13]
  growth: 105%
[14]
  growth: 107%
[15]
  growth: 99.1%
[16]
  growth: 122%
[17]
  growth: 97.5%
[18]
  growth: 95.2%

## Cn1cc(NC(=O)c2cc(NC(=O)c3ccc(/C=C/c4ccccc4)cc3)cn2C)cc1C(=O)NCCCN1CCOCC1
[1]
  growth: 7.6% (active)
[2]
  growth: -88.5% (active)
[4]
  growth: -69.2% (active)
[19]
  growth: 38.1%
[5]
  growth: -70% (active)
[6]
  growth: -89% (active)
[7]
  growth: -97.5% (active)
[8]
  growth: 32.5%
[9]
  growth: 99.6%
[10]
  growth: 89.6%
[11]
  growth: 43.4%
[12]
  growth: 61.6%
[13]
  growth: 87.9%
[14]
  growth: 70.7%
[15]
  growth: 55.6%
[16]
  growth: 90.6%
[17]
  growth: -8.72% (active)
[18]
  growth: -23.6% (active)

## COc1ccc(/C=C/c2nc3ccccc3c(=O)n2CC(=O)Nc2ccc(Cl)cc2)cc1
[1]
  growth: 75.2%
[2]
  growth: 38.7%
[3]
  growth: 77.4%
[4]
  growth: 10.9%
[19]
  growth: 48.3%
[5]
  growth: 89%
[6]
  growth: 73.3%
[7]
  growth: 36.5%
[8]
  growth: 93%
[9]
  growth: 99.9%
[10]
  growth: 89.3%
[11]
  growth: 55.3%
[13]
  growth: 116%
[14]
  growth: 50.7%
[15]
  growth: 43.1%
[16]
  growth: 118%
[17]
  growth: 108%
[18]
  growth: 82.2%

## COc1c(F)ccc(C(=O)Nc2ccc3nc(NC(=O)C4CCCN(S(=O)(=O)c5ccc(Cl)cc5)C4)sc3c2)c1F (stereo unspecified)
[1]
  growth: 72.8%
[2]
  growth: 72.1%
[4]
  growth: 70.3%
[19]
  growth: 55.9%
[5]
  growth: 72.3%
[6]
  growth: 67.1%
[7]
  growth: 76%
[8]
  growth: 89.4%
[9]
  growth: 88%
[10]
  growth: 85.1%
[11]
  growth: 82%
[12]
  growth: 62.9%
[14]
  growth: 86.7%
[15]
  growth: 68.9%
[16]
  growth: 96.4%
[17]
  growth: 85.5%
[18]
  growth: 38.8%
